Bioassay records (PubChem)
GLP1R cytotox: cytotoxic in the GLP-1 receptor inverse agonist counter-screen | hit rate 0.13% among 410,000 | Potency, µM (doses to about 38.3 µM), actives largely listed as inhibitors | AID 624418 | HEK293 cAMP-luciferase reporter cells, luminescence, 24 h;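 further: loss of luciferase light is scored as toxicity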
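Step one: seed cells (200 cells/uL, DMEM with 10% Nu serum, 1% pen-strep). Step two: 12-hour incubation at 37 deg C. Step three: pin 23 nL compound, incubate 24 hr. Step four: add luciferase reagent, read luminescence 12 min later.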
ClpP mod: qHTS Assay for Activators of ClpP. hit rate 1.9% among 340,000. purified B. subtilis ClpP, FRET peptide cleavage, 20 min. Potency, µM (highest dose often 57.5 µM). ATP-dependent Clp protease proteolytic subunit (Bacillus subtilis (strain 168)), P80244; active means well fitted falling curve with a large enough effect; inconclusive means small, poorly fitted or top-dose-only effect; inactive means no such curve, though single readings can be large or run the other way; further: the source files actives as falling curves though it sought activators and does not explain the sign; nearly all actives have a fitted effect of over 65% in size
Target sequence (P80244 whole entry, looked up): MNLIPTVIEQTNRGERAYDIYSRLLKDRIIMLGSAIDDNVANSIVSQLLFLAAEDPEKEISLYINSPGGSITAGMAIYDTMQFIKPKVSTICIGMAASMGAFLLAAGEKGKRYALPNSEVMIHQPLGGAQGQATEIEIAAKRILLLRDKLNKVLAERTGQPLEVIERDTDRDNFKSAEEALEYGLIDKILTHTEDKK
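Purified B. subtilis ClpP, 10 microg/mL final in Tris/HCl pH8 with KCl, BSA, glycerol and Tween-20, cleaved an Abz/nitrotyrosine-quenched decapeptide. Fluorescence (ex 320, em 430) was read at 0 and 20 min at room temperature. Delta was normalized to 5.8 microM ADEP and DMSO/no-enzyme controls.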
LDHA inh: inhibitors of human lactate dehydrogenase A | hit rate 0.15% among 480,000 | activity change, % (values are at about 110 or 230 µM) | purified LDHA, NADH/diaphorase-resazurin fluorescence; active compounds read low; in the data active means activity change below about -30%; inconclusive means mostly about -25% to -30%
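Remaining NADH was detected by diaphorase (0.133 mg/mL) converting 37 µM resazurin to fluorescent resorufin, read at 0 and 20 minutes. The preceding 5-minute room-temperature reaction used 2 nM LDHA, 0.2 mM sodium pyruvate and 0.06 mM NADH at pH 7.4.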
GLP-1R inv ag: inverse agonists of human GLP-1 receptor; P43220; HEK293 GLP-1R CRE-luciferase, luminescence, 24 h; GLP-1R form is constitutively active; Potency, µM (series often up to 38.3 µM), most hits filed as inhibitors; hit rate 1.6% among 410,000; AID 624417; further: nearly all actives have a fitted effect of over 55% in size
Target sequence (P43220 whole entry, looked up): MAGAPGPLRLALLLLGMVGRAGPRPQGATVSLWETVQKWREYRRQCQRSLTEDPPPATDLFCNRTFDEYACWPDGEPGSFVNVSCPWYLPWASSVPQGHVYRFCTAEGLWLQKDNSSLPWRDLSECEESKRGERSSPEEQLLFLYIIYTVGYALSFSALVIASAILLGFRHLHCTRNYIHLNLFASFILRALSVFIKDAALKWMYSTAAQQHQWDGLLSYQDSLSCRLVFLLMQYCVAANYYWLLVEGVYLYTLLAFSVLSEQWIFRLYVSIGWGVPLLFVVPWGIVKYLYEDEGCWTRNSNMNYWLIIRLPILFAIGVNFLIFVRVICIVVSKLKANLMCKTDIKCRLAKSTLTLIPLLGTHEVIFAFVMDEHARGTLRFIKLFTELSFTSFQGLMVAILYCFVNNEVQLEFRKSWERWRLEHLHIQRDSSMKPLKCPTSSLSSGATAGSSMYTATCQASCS
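Constitutively active GLP-1R drives a cAMP-responsive luciferase in stably transfected HEK293 cells; test compounds are added after overnight (12 h) attachment and left 24 hr, and signal loss in luminescence marks inhibition.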
GLP1R ag: agonists of human GLP-1 receptor; hit rate 0.007% among 380,000; HEK293 GLP-1R CRE-luciferase, luminescence, 4-6 h; cells express a hypersensitive GLP-1R form; Potency, µM (doses to about 45.6 µM), most hits filed as activators; P43220; AID 624172
p53 reactivation: re-activators of mutant p53 | H1299 p53-A138V BP100-luciferase reporter, luminescence, 24 h | Potency, µM (series often up to 92.2 µM), most hits filed as activators | hit rate 0.063% among 320,000; further: nearly all actives have a fitted effect of over 45% in size
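H1299 (p53-null), stable ts p53-A138V + BP100-Luc; 1000 cells/well, Opti-MEM/10% FBS; cpd 4 pt, 1:5; 24 h, 37 deg C, 5% CO2; detection reagent 10 min RT; luminescence.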
Numbers stand for hits; 0 = inactive; ? = inconclusive; - = not tested or not shown; ! = a repeat was not active; [ ] = remark or other dose. This is a sample that favours compounds with a hit; in the whole collection about 2.9% have one here. Unless noted, the call rests on the fitted dose curve; in most records, active means well fitted curve in the direction sought with a large enough effect; inconclusive means small, poorly fitted or top-dose-only effect, or another doubt; inactive means no such curve, though single readings can be large; an effect the other way counts as inactive or inconclusive.

SMILES	GLP1R cytotox	ClpP mod	LDHA inh	GLP-1R inv ag	GLP1R ag	p53 reactivation
Cc1cc2c(c(SCC(=O)Nc3ccccc3)n1)C(=O)OC2	-	-	-37	-	-	-
NC(=O)c1c(N)sc2c1CCCC2	0	0	0	0	0	0
Cc1ccc(N2C(=O)N(CC(=O)Nc3cc(Cl)ccc3C)C(=O)C2C)cc1 (configuration not stated)	0	0	0	10µM	0	0
CCC1CCCCN1CCCNC(=O)CN1C(=O)CSc2ccc(S(=O)(=O)N3CCOCC3)cc21 (configuration not stated)	0	0	0	0	0	?
Cc1cc(C)c2c(C)c(C(=O)NCc3ccncc3)oc2c1	0	?	0	0	0	0
CC(NCC(O)COc1ccc2ccccc2c1)c1ccccc1 (configuration not stated)	?	-	0	2.82µM	0	0
CCCCCOC(=O)c1ccc(NC(=O)c2cccc(NC(=O)c3ccccc3C(=O)O)c2)cc1	0	0	0	7.1µM	0	0
COc1cc(OC)c(-c2c3cc(O)c(=O)cc-3oc3cc(O)c(O)cc23)cc1OC	?	0	0	4.5µM	0	0
C=CCSC1=C(C#N)C(c2ccccc2C)CC(=O)N1 (configuration not stated)	0	28µM	0	0	0	0
CCc1ccc2occ(CC(=O)N(Cc3ccccc3)C3CCS(=O)(=O)C3)c2c1 (configuration not stated)	0	0	0	?	-	-
Cc1ccc(/C=C/c2onc(C)c2S(=O)(=O)N2CCC(C(=O)N3CCN(c4cc(C)ccc4C)CC3)CC2)cc1	0	0	0	0	0	-
CN(C)S(=O)(=O)c1cccc(-c2cn3cc(Cl)ccc3n2)c1	0	28.2µM	0	0	?	0
CCC(=O)NCCc1cc2cc(C)c(C)cc2[nH]c1=O	0	16µM	0	0	0	0
C/C(=N\NC(=S)NCc1ccccc1)c1ccc2c(c1)OCCO2	?	0	0	10µM	?	0
COCCCNC(=O)N1c2ccccc2Sc2ccccc21	0	-	0	0	0	0
CC(C)NC(=S)NC(=O)c1ccc(-c2ccccc2)cc1	?	0	0	10µM	0	?
CCOc1nc(Nc2ccc(F)cc2)nc(N2CCN(c3ccc(OC)cc3)CC2)n1	0	0	0	?	0	0
CCC(CC)C(=O)Nc1c2c(nn1-c1ccc(OC)cc1)CS(=O)C2 (configuration not stated)	0	0	0	0	0	0
COc1ccc(C(=O)NCc2nnc(SCC(=O)NC3CCCCC3)n2C)cc1	0	0	0	0	0	0
Cc1cc(CN2CCOCC2)c(O)c(C2(C)CCCCC2)c1	0	0	0	0	0	0
CCCCN(Cc1ccccc1)c1ncnc2nc[nH]c12	0	0	0	?	0	?
O=C(c1ccc2nc(-c3ccccc3)c(-c3ccccc3)nc2c1)N1CCCCC1	0	0	0	2.51µM	0	0
O=C(Nc1ccc(-c2cn3c(n2)SCC3)cc1)c1ccc2ccccc2n1	0[7.66 µM]	22µM	0	0[7.66 µM]	0	0
Cc1ccc(C)c(S(=O)(=O)/N=C2\C=C(NS(=O)(=O)c3ccccc3)C(=O)c3ccccc32)c1	0	0	0	0	0	0
Cc1ccccc1NC(=O)CN(c1ccc(Cl)cc1Cl)S(=O)(=O)c1ccccc1	0	0	0	?	-	-
SMILES	GLP1R cytotox	ClpP mod	LDHA inh	GLP-1R inv ag	GLP1R ag	p53 reactivation
COc1ccc(S(=O)(=O)NNC(=O)c2cc3c4ccccc4n(C)c3s2)cc1	0	35µM	0	0	0	0
O=C(CCC(=O)N1CCN(c2cccc(Cl)c2)CC1)c1cccs1	0	-	0	?	0	0
COC(=O)C1CCN(C(=O)COc2ccc(S(=O)(=O)N3CCOCC3)cc2Cl)CC1	0	-	0	0	0	0
CCc1c(C)sc2c1CCN(C(=O)Nc1cc(OC)c(OC)c(OC)c1)C2c1ccccc1 (configuration not stated)	0	0	0	10µM	-	-
COc1cc(-c2nnc(CSc3nnc(Nc4ccc(Oc5ccccc5)cc4)s3)o2)cc(OC)c1OC	0	25µM	0	?	0	0
Cc1cc(C)n(-c2ccc(C(=O)OCC(=O)NC3CCS(=O)(=O)C3)cc2)n1 (configuration not stated)	-	-	-30.4	-	-	-
CCN(CC(=O)NCc1cccs1)C(=O)c1ccc(S(=O)(=O)Nc2ccccc2OC)cc1	0	0	0	0	0	0
CCN1CCN(CCNC(=O)c2ccc(/C=C3/Sc4ccccc4N(Cc4cccc(Cl)c4)C3=O)cc2)CC1	?	-	0	?	0	0
CCOCCCNC(=S)NCCCNc1nc2c(C)cc(C)cc2cc1C#N	0	0	0	0	0	0
COc1ccc(-c2[nH]ncc2/C=N\NS(=O)(=O)c2ccccc2)cc1OC	0	0	0	0	0	0
COc1cccc(NC(=O)COC(=O)c2c(-c3ccccc3)noc2C)c1	0	0	0	0	0	0
Cc1ccc2cc(C#N)c(NCCNC(=S)NCCCN(C)C)nc2c1C	0	?	0	?	0	0
Cc1ccc2[nH]c(=O)c(CN(CCc3ccccc3)C(=O)N3CCOCC3)cc2c1	0	14µM	0	0	0	0
O=C1CC(c2ccccc2)=C(c2ccccc2)C1c1ccccc1 (configuration not stated)	0	0	0	14.1µM	0	-
O=C(NCCC(=O)N1CCN(c2ncccn2)CC1)c1ccc(Cl)cc1	-	-	0	-	-	-
CCOC(=O)N1CCN(C(=O)c2ccc3c(c2)N=C(CC)c2cc(C)ccc2S3)CC1	0	0	0	?	0	0
CCOc1ccc(-c2nnc(-c3ccc(OC)cc3)o2)cc1	0	?	0	0	0	0
Cc1oc2cc(OCC(=O)NCc3cccs3)ccc2c(=O)c1Oc1ccc(F)cc1	-	-	0	-	-	-
COc1ccccc1NC(=S)NCc1cccs1	0	12.6µM	0	0	0	0
O=C(CSC1=NCCS1)N1CCN(c2ccccc2)CC1	0	0	0	0	0	35µM
O=C(Nc1ccc(OCC(=O)N2CCOCC2)cc1)Nc1cccc(Cl)c1	0[7.66 µM]	11µM	0	0[7.66 µM]	0	0
CCc1ccccc1-n1nnnc1SCC(=O)Nc1ccc(N2CCN(C)CC2)cc1	0	0	0	1.78µM	0	0
CC(OC(=O)c1cc2c(ccc3ccccc32)oc1=O)c1nc2ccccc2s1 (configuration not stated)	0	2.8µM	0	0	0	0
CCOC(=O)C1/C(=N\O)CC(C)(O)C(C(=O)OCC)C1c1ccc(N(C)C)cc1 (configuration not stated)	0	0	0	0	0	0
Cc1cccc(C(=O)Nc2cc3nn(-c4ccc(C(C)C)cc4)nc3cc2C)c1	0	10µM	0	0	0	-
O=C(N/C(=C\c1ccccc1)C(=O)N1CCOCC1)c1ccco1	0	0	0	0	0	0
